Results as given in PubChem BioAssay AID1851 (National Center for Advancing Translational Sciences (NCATS), 2009).
Among all 16,000 compounds or so, about 5,800 (36%) were called active. Not shown: some 23% with an inconclusive outcome. The call rests on the fitted dose curve; in most records, active means well fitted curve in the direction sought with a large enough effect; inconclusive means small, poorly fitted or top-dose-only effect, or effect the other way; inactive means no such curve, though single readings can be large or run the other way. This is one part of the list.

target: Cytochrome P450 2C19 (Homo sapiens) (UniProt P33261); experiment: Cytochrome panel assay with activity outcomes; details: recombinant CYP, pro-luciferin dealkylation, luminescence, p450-cyp2c19; series mostly up to 57.1 µM
Sequence (P33261 whole entry, looked up): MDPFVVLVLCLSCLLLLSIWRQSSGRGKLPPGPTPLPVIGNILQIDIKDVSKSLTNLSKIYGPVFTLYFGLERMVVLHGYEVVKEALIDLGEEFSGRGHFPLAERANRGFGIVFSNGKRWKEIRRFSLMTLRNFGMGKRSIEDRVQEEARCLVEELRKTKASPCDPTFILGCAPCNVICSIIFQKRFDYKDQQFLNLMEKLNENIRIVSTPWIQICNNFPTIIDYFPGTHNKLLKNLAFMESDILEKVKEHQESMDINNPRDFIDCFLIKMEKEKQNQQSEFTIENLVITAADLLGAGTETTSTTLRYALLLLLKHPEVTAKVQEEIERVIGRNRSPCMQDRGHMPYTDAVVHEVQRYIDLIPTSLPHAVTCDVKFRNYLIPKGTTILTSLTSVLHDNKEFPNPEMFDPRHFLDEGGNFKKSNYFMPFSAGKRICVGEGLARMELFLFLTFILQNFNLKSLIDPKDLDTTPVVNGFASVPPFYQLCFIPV
On the % scale 0 is the no-effect control and ±100 the full control effect.

Row | SMILES | AC50 | activity, negative = inhibition
1 | CCOc1ccc2[nH]c(=O)c(CN(CCc3ccccc3)C(=O)N3CCCC3)cc2c1 | 20 µM (active) | 
2 | Cc1ccccc1CN1C2=NCCN2C(=O)C2=C1CCN(Cc1ccccc1)C2 |  | 10.2% [at 11.4 µM] (inactive)
3 | CCOC(=O)c1[nH]c2ccc(OC)cc2c1NC(=O)c1ccc2c(c1)OCO2 | 7.08 µM (active) | 
4 | Cc1nn(CCc2n[nH]c(=S)n2-c2ccc(F)c(Cl)c2)c(C)c1[N+](=O)[O-] | 14.1 µM (active) | 
5 | COC(=O)COc1ccc(/C=C2/SC(=O)N(CC(=O)N3CCCC3)C2=O)cc1Br | inactive | 
6 | COc1ccc(S(=O)(=O)NC2(C(F)(F)F)N=C3SCCN3C2=O)cc1 (centres undefined) | 22.4 µM (active) | 
7 | CC1(C)CC(=O)C(C(c2cccc(O)c2O)C2C(=O)CC(C)(C)CC2=O)C(=O)C1 |  | 26% [at 11.4 µM] (inactive)
8 | CN1CCN(c2nc3c(c(=O)n(C)c(=O)n3C)n2C)CC1 |  | -9.69% [at 11.4 µM] (inactive)
9 | O=C(C[N+]1(c2ccccc2)CCOCC1)c1ccccc1 |  | -17.3% [at 11.4 µM] (inactive)
10 | Cc1ccc2ncc([N+](=O)[O-])n2c1 | inactive | 
11 | CN(C)c1ccc(-c2nc(-n3ccnc3)c3ccccc3n2)cc1 | 2.51 µM (active) | 
12 | O=C(Nc1ccccc1)N1CC2(CCN(C(=O)c3cnccn3)CC2)C1 | inactive | 
13 | C[C@@H](CCC(=O)O)C(=O)O |  | 30.5% [at 11.4 µM] (inactive)
14 | CCOC(=O)C1=C(c2ccccc2)N=c2s/c(=C\c3ccco3)c(=O)n2C1c1cccs1 (centres undefined) | 2.24 µM (active) | 
15 | CCN(CC)S(=O)(=O)c1ccc(NC(=O)COC(=O)c2ccc(Br)o2)cc1 | 11.2 µM (active) | 
16 | CO[C@H]1COC(=O)CCC[C@@H](C)[C@H](OC)COC(=O)[C@@H](C)NC(=O)C/C=C\[C@@H]1C |  | 31.3% [at 11.4 µM] (inactive)
17 | O=C(Nc1ccc(Br)cc1)C1CCC(=O)N1Cc1ccccc1Cl (centres undefined) | 0.631 µM (active) | 
18 | COc1ccc(CCNC(=O)COc2ccc(S(=O)(=O)NC3CCCCC3)cc2Cl)cc1 | 7.94 µM (active) | 
19 | COc1ccc(CCN(C)CCc2ccc(OC)c(OC)c2)cc1OC | inactive | 
20 | COc1ncc2nc(-c3cc(F)cc(F)c3)c(=O)n(CCC#N)c2n1 | inactive | 
21 | CCCCC1=NN2C(=N)CC(=O)N=C2S1 | inactive | 
22 | COC(=O)N1CCC2(CC1)CCN(c1ncccn1)CC2 | inactive | 
23 | N#Cc1c(-c2cccs2)nc(SCC(=O)c2cccs2)[nH]c1=O | 15.8 µM (active) | 
24 | O=C1CC(c2cccs2)c2cc3c(cc2N1)OCO3 (centres undefined) | 1.12 µM (active) | 

Row | SMILES | AC50 | activity, negative = inhibition
25 | CCOc1ccccc1CNCCN1CCOCC1 | inactive | 
26 | C=CCN(CC=C)C(=S)Nc1ccccc1 | inactive | 
27 | C[C@H]1CC(C)(C)C[C@@](OCCN2CCCCC2)(c2ccccc2)C1 |  | -2.08% [at 11.4 µM] (inactive)
28 | Cc1cccc([C@@H]2CN(C)CCc3c2cc(O)c(O)c3Cl)c1 | inactive | 
29 | c1ccc(C[n+]2cccc(-c3cc4ccccc4[nH]3)c2)cc1 |  | 22.1% [at 11.4 µM] (inactive)
30 | CC(C)Cn1c(=O)n(C)c(=O)c2[nH]cnc21 | inactive | 
31 | CN(C)/C=C/C(=O)c1ccc(Cl)cc1 | 11.2 µM (active) | 
32 | C[C@@](N)(Cc1ccc(O)c(O)c1)C(=O)O | inactive | 
33 | CC(C)OC(=O)c1nnn(-c2nonc2N)c1CSc1ccccn1 | 0.251 µM (active) | 
34 | CC1CC/C(=C\c2ccc3c(c2)OCO3)C(=O)/C1=C/c1ccc2c(c1)OCO2 (centres undefined) | 2.82 µM (active) | 
35 | CCN(CC)CCN1C(=O)C(=O)/C(=C(/O)c2ccc(OC)cc2)C1c1cccs1 (centres undefined) | 14.1 µM (active) | 
36 | CCCc1cc2c(cc1NC(=O)c1ccccc1C)OCO2 | 0.178 µM (active) | 
37 | Cc1cccc(-c2nc(CN3CCCC(C(=O)NC4CCCCC4)C3)c(C)o2)c1 (centres undefined) | 22.4 µM (active) | 
38 | O=C(CCN1C(=O)c2ccccc2C1=O)NC(=S)Nc1cccc(Cl)c1 | 4.47 µM (active) | 
39 | N#Cc1cccc(NC(=O)N2CCCC3(CCN(C(=O)c4cnccn4)CC3)C2)c1 | inactive | 
40 | Oc1ccc([C@@H]2CNCc3sccc32)cc1O | inactive | 
41 | O=C(c1cnccn1)N1CCC2(CCCN(Cc3nccs3)C2)CC1 | 15.8 µM (active) | 
42 | O=C(c1cccc(F)c1)N1CCC2(CCN(Cc3cc(C(F)(F)F)cc(C(F)(F)F)c3)CC2)CC1 | inactive | 
43 | COc1cc(/C=N/Nc2snc(SC)c2C#N)cc(OC)c1OC | 14.1 µM (active) | 
44 | CC(=O)NCCNc1ncncc1-c1ccccc1C | inactive | 
45 | Cc1sc2nc(SCc3nc(-c4cccs4)no3)n(-c3ccccc3)c(=O)c2c1C | inactive | 
46 | COc1ccc(COC(=O)N/N=C2/C[C@@H](O)[C@@H](O)[C@@H]3[C@@H]4C(=O)N([C@@H](C)c5ccccc5)C(=O)[C@H]4CC[C@H]23)cc1 |  | 1.27% [at 11.4 µM] (inactive)
47 | Cc1cc(NC(=O)COC(=O)c2ccc(S(=O)(=O)N3CCCc4ccccc43)cc2)no1 | 4.47 µM (active) | 
48 | COc1ccccc1NC(=O)Nc1nnc(-c2ccco2)s1 | 1.78 µM (active) | 

Row | SMILES | AC50 | activity, negative = inhibition
49 | O=C1Nc2ccc(F)cc2C12Nc1ccccc1-c1nnc(SCc3ccccc3F)nc1O2 (centres undefined) | 4.47 µM (active) | 
50 | CO[C@H]1[C@H](O[C@H]2O[C@@H](C)[C@@H](O[C@@H]3C[C@](C)(O)[C@H](OC(=O)CC(C)C)[C@H](C)O3)[C@@H](N(C)C)[C@@H]2O)[C@@H](CC=O)C[C@@H](C)[C@@H](O)/C=C\C=C/C[C@@H](C)OC(=O)C[C@H]1OC(C)=O | inactive | 
51 | NNc1nncc2ccccc12 | inactive | 
52 | Cc1ccc(C)c(NC(=O)NCc2ccc(Cl)cc2)c1 | 1.58 µM (active) | 
53 | O=C(c1cc(C(F)(F)F)cc(C(F)(F)F)c1)N1CCC2(CCN(Cc3nccs3)CC2)CC1 | inactive | 
54 | COc1cc(OC)c(C#N)c(S(=O)(=O)Cc2ccccc2)c1 | 1.26 µM (active) | 
55 | O=C(CN1CCN(S(=O)(=O)c2ccc(F)cc2)CC1)Nc1ccc(Cl)c(C(F)(F)F)c1 | 7.94 µM (active) | 
56 | O=[N+]([O-])c1ccc(N2CCOCC2)nc1 | inactive | 
57 | O=C(CSc1nnc(CNc2ccccc2)o1)N1CCCc2ccccc21 | 4.47 µM (active) | 
58 | O=C(CSc1nc2ccccc2o1)Nc1nc2ccccc2s1 | 1.78 µM (active) | 
59 | Nc1cc(Cl)ccc1Oc1ccc(Cl)cc1 | 0.562 µM (active) | 
60 | O=C(c1cc(C(F)(F)F)cc(C(F)(F)F)c1)N1CCC[C@@]2(CCN(Cc3nccs3)C2)C1 | inactive | 
61 | Cc1cc(C2C(C#N)=C(N)OC3=C2C(=O)CC(C)(C)C3)c(C)s1 (centres undefined) | 4.47 µM (active) | 
62 | Cc1cc(C)c(-c2cc([C@H](C)O/N=C3/[C@H]4OC4[C@@H](O)[C@H]4[C@H]3CCn3c(=O)n(-c5ccccc5)c(=O)n34)on2)c(C)c1 (some centres undefined) |  | -40% [at 11.4 µM] (inactive)
63 | COc1ccc(S(=O)(=O)N(CC(=O)N2CCCC2)Cc2ccccc2)cc1 | 5.62 µM (active) | 
64 | COc1ccc(Nc2cc(C(=O)NCCCN3CCN(C)CC3)c3ccccc3n2)cc1 | inactive | 
65 | Cc1c(C(=O)O)oc2ccc(S(=O)(=O)NCc3ccc4c(c3)OCO4)cc12 | inactive | 
66 | CCOC(=O)N1CCN(S(=O)(=O)c2ccc3[nH]cc(C(=O)O)c(=O)c3c2)CC1 | inactive | 
67 | Cc1cccc(CNc2ccnc(-c3ccccc3CN(C)C)n2)c1 | inactive | 
68 | Oc1cc(O)c2c(c1)O[C@H](c1ccc(O)c(O)c1)[C@H](O)C2 | inactive | 
69 | CCC(C)C(NC(=O)OCc1ccccc1)C(=O)OCN1C(=O)c2ccccc2C1=O (centres undefined) | 3.16 µM (active) | 
70 | Cc1ccc(NC(=O)Cn2cnc3c(cnn3C(C)(C)C)c2=O)cc1 | inactive | 
71 | CS(=O)(=O)N1N=C(c2ccc(Br)cc2)CC1c1ccc2c(c1)OCO2 (centres undefined) | 0.178 µM (active) | 
72 | COc1cccc(-c2cncnc2Nc2ccc(F)cc2)c1 | 0.398 µM (active) | 

Row | SMILES | AC50 | activity, negative = inhibition
73 | COc1ccc(NC(=O)N2CC[C@@]3(CCCN(S(C)(=O)=O)C3)C2)cc1 | inactive | 
74 | CC1(C)S[C@@H]2[C@H](NC(=O)[C@@H](NC(=O)N3CCNC3=O)c3ccccc3)C(=O)N2[C@H]1C(=O)O |  | 6.12% [at 25.6 µM] (inactive)
75 | Cc1ccc(C2C3=C(CCCC3=O)Nc3nc(SCC(=O)NCc4ccco4)[nH]c(=O)c32)cc1 (centres undefined) | inactive | 
76 | CCCC(=O)Nc1cccc(Oc2nc(C)cc(C)c2C#N)c1 | 17.8 µM (active) | 
77 | CC(=O)OCC(=O)[C@]12OC(C)(C)O[C@@H]1C[C@H]1[C@H]3CC=C4C[C@@H](O)CC[C@]4(C)[C@H]3CC[C@]12C |  | 4.13% [at 11.4 µM] (inactive)
78 | C[C@@H]1c2cccc(O)c2C(O)=C2C(=O)[C@@]3(O)C(O)=C(C(N)=O)C(=O)[C@@H](N(C)C)[C@@H]3[C@@H](O)[C@@H]21 | inactive | 
79 | O=C(Nc1ccc(-c2nc3ccccc3o2)cc1)c1ccc(N2CCOCC2)c([N+](=O)[O-])c1 | 5.01 µM (active) | 
80 | COc1ccccc1NC(=O)c1nc[nH]c1C(=O)Nc1ccccc1OC | inactive | 
81 | O=C(O)Cc1ccc(NC(=O)C2CCCCC2C(=O)O)cc1 (centres undefined) | inactive | 
82 | CSc1nc(N)nc(SCC(=O)Nc2ccc(Cl)cc2)c1C#N | 0.708 µM (active) | 
83 | O=C1CCCN1CC(CN1CCOCC1)Sc1nnnn1-c1ccccc1 (centres undefined) | 14.1 µM (active) | 
84 | CN(C)c1ccc(-c2cncnc2NCCN2CCOCC2)cc1 | 6.31 µM (active) | 
85 | COc1ccc(-c2ccc(=N)n(CCCC(=O)O)n2)cc1 | 0.158 µM (active) | 
86 | C[n+]1ccccc1/C=N\O |  | -8.91% [at 25.6 µM] (inactive)
87 | C/C(=N\NC(=O)c1[nH]c2c([N+](=O)[O-])cc(C)cc2c1-c1ccccc1)c1cccnc1 | 4.47 µM (active) | 
88 | c1cc(CNCCN2CCNCC2)ccn1 |  | -34.1% [at 11.4 µM] (inactive)
89 | Cc1cc(NC(=O)CSc2ccc3nnc(-c4ccc(F)cc4)n3n2)no1 | inactive | 
90 | CC(C)NC(=O)N1CCCC2(CCN(C(=O)c3csnn3)CC2)C1 | inactive | 
91 | Cc1ccc(NC(=O)Cn2nc([N+](=O)[O-])c(Br)c2C)cc1C | 5.62 µM (active) | 
92 | CC(=O)c1ccc(S(=O)(=O)NC(=O)NC2CCCCC2)cc1 |  | -9.92% [at 25.6 µM] (inactive)
93 | Cc1ccc(C(=O)Nc2ccc3nccnc3c2)cc1 | 14.1 µM (active) | 
94 | COc1cc(N)c(Cl)cc1C(=O)NC1CCN(Cc2ccccc2)CC1 |  | 2.99% [at 25.6 µM] (inactive)
